From PubChem BioAssay (NCI)
Compounds without any hit were thinned out: in the full panel of roughly 83,000, 20% have a hit.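 Plates (96-well) were seeded with cells, treated with compound at one concentration, and incubated for 48 hours before percent growth was determined.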 Activity calls are given as the source filed them.

What follows are molecules tested on HOP-92 NSCLC (assay: NCI-60 one-dose screen, 48 h (100 = growth as untreated, 0 = no growth, -100 = all killed)). Details: 10 µM unless noted.
Method: Growth inhibition of the HOP-92 human Non-Small Cell Lung tumor cell line is measured as a screen for anti-cancer activity. Cells are grown in 96 well plates and exposed to the test compound for 48 hours. Compounds are tested at a single concentration, which is 10^-5 M for most compounds. The reported endpoint is percent growth (GI% or GIPRCNT), where numbers from 0 - 100% represent growth inhibition, and numbers from -100% - 0 represent cell death. For example, a value of 40 represents 60% growth inhibition. A value of 0 means no net growth occurred over the course of the experiment. A value of -40 indicates 40% of cells at the beginning of the experiment died by the end of the experiment. A value of -100 means all cells are dead at the end of the experiment.
NCI-60 Human Tumor Cell Lines Screen was performed using the standard one-dose NCI protocol, which is described in more detail at https://dtp.cancer.gov/discovery_development/nci-60/default.htm.
Compounds with GIPRCNT values below 10 were considered active. Activity score was based on GIPRCNT using the following formula: […]
Score is 0 for GIPRCNT values of 100 or above, 50 for GIPRCNT values of 0, and 100 for GIPRCNT values of -100.

Row | SMILES | growth
1 | COc1cc(C(=O)c2cc(C)c3[nH]c4ccc(C)cc4c3c2C)cc(OC)c1OC | 29.2% (inactive)
2 | CNCCCNc1nc2ccccc2c2c(=O)c3cc(F)ccc3sc12 | 28.9% (inactive)
3 | CCCCCCNC(=O)Oc1ccc(/C(=C(\C)c2ccc(OC)cc2)c2ccc(OCCN3CCCCC3)cc2)cc1 | 67.6% (inactive)
4 | O=c1c2cc(F)cc(Cl)c2sc2c(NCCCNCCO)nc3ccccc3c12 | 65.6% (inactive)
5 | Cc1c(C(=O)/C=C/Nc2c(Cl)cc(S(N)(=O)=O)cc2Cl)sc2nc3ccccc3n12 | 111% (inactive)
6 | COC1=C(C)C(=O)c2c(c(CCCl)c3n2CCC3O)C1=O (stereo not given) | 103% (inactive)
7 | CCOC(=O)c1sc2ncc(-c3ccc(OC)cc3)n2c1C | 92.6% (inactive)
8 | OC(COc1ccccc1Cl)CN1CCN(c2cccc(Cl)c2)CC1 (stereo not given) | 79.2% (inactive)
9 | Cc1ccc(C(=O)N/N=C/c2cccc(Oc3ccccc3)c2)cn1 | 71.6% (inactive)
10 | O=C(/C=C/c1cccc2ccccc12)c1ccc(NC(=O)c2ccccc2CN2C(=O)c3ccccc3C2=O)cc1 | 80.2% (inactive)
11 | Cc1cc2nc3ccc(N=Nc4ccc(N(C)C)cc4)cc3n(-c3ccccc3)c-2cc1=N | -70.3% (active)
12 | O=C1COCCN1c1ccc(NCc2cn(C(=O)c3ccc(Cl)cc3)c3ccccc23)cc1 | 58.2% (inactive)
13 | CCOC(=O)c1nc(Nc2ccc(C(C)=O)cc2)sc1C | 108% (inactive)
14 | COc1ccccc1/C=C1\Oc2cc(OCCN3CCC(Cc4ccccc4)CC3)ccc2C1=O | 57.8% (inactive)
15 | COc1ccc(C(=O)C[C@]2(O)C(=O)Nc3c(Cl)ccc(Cl)c32)cc1 | 62.1% (inactive)
16 | Oc1ccc(CCl)c2cccnc12 | 89.2% (inactive)
17 | CCc1ccc(Oc2c(-c3ccc(OCc4ccc(Cl)cc4)cc3O)nn(C)c2C(F)(F)F)cc1 | -25.3% (active)
18 | Cc1ccc(-c2nc(N3CCN(C(=O)Nc4ccc(Cl)c(C(F)(F)F)c4)CC3)c3ccccc3n2)cc1 | 82% (inactive)
19 | CC(=O)CC(c1ccccc1)c1c(C)[nH]c2ccccc12 (stereo not given) | 94.3% (inactive)
20 | COc1cc(C(=O)c2cnc(-c3cccc4[nH]ccc34)[nH]2)cc(OC)c1OC | 17.5% (inactive)

Row | SMILES | growth
21 | COc1cc(C(=O)/C=C/c2ccc(OCCCCCC[P+](c3ccccc3)(c3ccccc3)c3ccccc3)cc2)cc(OC)c1OC | -26.2% (active)
22 | N#Cc1c(Nc2cccc(Cl)c2)sc(C(=O)c2cc3cc(Cl)ccc3o2)c1N | 8.1% (active)
23 | COc1ccc(-c2cnc3ccccc3n2)cc1 | 86.9% (inactive)
24 | COc1cc(C(=O)c2cc(C)c3[nH]c4ccc(O)cc4c3c2C)cc(OC)c1OC | 32.2% (inactive)
25 | COC(=O)c1ccc2[nH]c(O)c(C(=Nc3ccc(N(C)C(=O)CN4CCN(C)CC4)cc3)c3ccccc3)c2c1 | 59.7% (inactive)
26 | CC/C=C\C[C@@H](O)C/C=C1/C(=O)C=C[C@H]1C/C=C\CCCC(=O)OC | 22.9% (inactive)
27 | COc1ccc(-c2nnc(COc3ccc(Cl)cc3Cl)o2)cc1OC | -32.4% (active)
28 | Cc1ccc(-c2nc(N3CCN(CC(=O)Nc4ccc(Cl)c(C(F)(F)F)c4)CC3)c3ccccc3n2)cc1 | 96.5% (inactive)
29 | Cc1cc(=O)[nH]c(=O)n1Cc1cn(-c2c3ccccc3nc3ccccc23)nn1 | 67.6% (inactive)
30 | COc1ccc(-c2[nH]c3ccc(OC)cc3c2/C=C(\C#N)S(=O)(=O)c2ccccc2)cc1 | 29.2% (inactive)
31 | C#C[C@]1(O)CC[C@H]2[C@@H]3CC=C4c5sc(Nc6ccccc6)nc5CC[C@]4(C)[C@H]3CC[C@@]21C | 53.4% (inactive)
32 | CCc1cccc2c1S/C(=C/c1ccc(OC)cc1)C2=O | 72.2% (inactive)
33 | Oc1ccc(Cl)cc1Cc1cc(Cl)cc(Cl)c1O | -24.9% (active)
34 | CCOC(=O)/C=C1\S/C(=N\Nc2ccc([N+](=O)[O-])cc2[N+](=O)[O-])N(Cc2ccccc2)C1=O | 71.5% (inactive)
35 | CCN(CC)CCNc1nc2ccccc2c2c(=O)c3cc(Cl)ccc3sc12 | 28.6% (inactive)
36 | COc1cc2cc(Oc3ccc(NC(=O)Nc4cc(C(F)(F)F)cc(C(F)(F)F)c4)cc3)c(C)nc2cc1OCCN1CCOCC1 | -14.2% (active)
37 | c1cc2nc(-c3cn[nH]c3)c3c(c2cc1-c1cn[nH]c1)C1CCC3C1 (stereo not given) | 28% (inactive)
38 | O=c1c2cc(C(F)(F)F)ccc2sc2c(NCCCNCCO)nc3ccccc3c12 | 27.9% (inactive)
39 | O=C(CCOCCNC(=O)COc1ccc2c(c1)OCC(c1ccc(F)cc1)C2=O)NCCCC(O)(P(=O)(O)O)P(=O)(O)O (stereo not given) | 120% (inactive)
40 | CCn1cnc2c1c(=O)[nH]c(=O)n2CC1CCC(CNS(=O)(=O)c2ccc(OC3CCOCC3)c(F)c2)CC1 (stereo not given) | 31% (inactive)
